# Assay outcomes deposited in PubChem BioAssay by The Scripps Research Institute Molecular Screening Center.
# Sampled rows, rich in hits. Any-hit rate of the full collection: about 2.9%.
# ADAM17 inh: ADAM17 inhibition, QFRET primary screen. actives 0.83% (n = 370,000). recombinant ADAM17, EDANS/DABCYL FRET peptide cleavage. P78536. inhibition, % at 6.95 µM;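 active = inhibition above the mean of compounds lying between control limits plus 3 SD, set per campaign, cut at about 8.5% in these data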
# proKLK7 act: proKLK7 (human) activation, primary screen; P49862; purified proKLK7, EDANS-DABCYL substrate fluorescence; 100% is mature enzyme control, 0% vehicle; activation, % at 7 µM; actives 0.9% (n = 370,000); AID 652039;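 active = activation above the mean of all tested compounds plus 3 SD, computed per campaign excluding outliers beyond control limits, cut at about 13% in these data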
# ADAM10 inh: inhibits human ADAM10; O14672; recombinant ADAM10, EDANS/DABCYL FRET peptide cleavage, 3 h; inhibition, % at 7 µM; actives 0.62% (n = 370,000);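 active = inhibition above a per-campaign cutoff equal to the mean of compounds falling between control-based bounds plus 3 SD, cut at about 20% in these data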
# PLCb3 inh: blocks human PLC-beta3 enzyme activity; inhibition, % at 12.2 µM; actives 0.18% (n = 370,000); Q01970; Purified PLC-beta3, fluorogenic substrate, fluorescence
# PLCg1 inh: inhibitors of human phospholipase C gamma1. P19174. purified PLC-gamma1, fluorogenic substrate, fluorescence. inhibition, % at 12.2 µM. actives 0.84% (n = 370,000). AID 720700; in the data active = inhibition above about 9.5%
# PLCg1 ctr: counter-screen for PLC-beta3 inhibitors: inhibitors of human PLC-gamma1. purified PLC-gamma1, fluorogenic substrate, fluorescence. inhibition, % at 12.3 µM. actives 3.1% (n = 3,300). shares compounds with PLCg1 inh; in the data active = inhibition above about 9.5%
# PLCb3 confirm: human PLC-beta3 inhibition, confirmation. shares compounds with PLCg1 inh. actives 1% (n = 3,300). purified PLC-beta3, fluorogenic substrate fluorescence. AID 743261. inhibition, % at 12.3 µM
# A number is an active result; i = inactive; nt = no result given. Rule as the data show it, unless noted: active = inhibition above about 11%; inactive = the rest.
SMILES,ADAM17 inh,proKLK7 act,ADAM10 inh,PLCb3 inh,PLCg1 inh,PLCg1 ctr,PLCb3 confirm
CCN(C(=O)CSc1nnc(NCc2ccccc2)s1)C1CCS(=O)(=O)C1 (stereo not given),i,i,i,i,12,i,i
CNc1c(NS(=O)(=O)c2ccc(OC)c(Cl)c2)c(=O)oc2ccccc12,i,i,i,i,11,i,i
COC(=O)C1CN(C2CCCC2)CCS(=O)(=O)N1Cc1cn(Cc2ccc(F)cc2)nn1 (stereo not given),i,i,i,i,i,nt,nt
CCCCN1CNC(=S)N(c2ccccc2OCC)C1,i,i,i,i,11.2,i,i
Nc1cc(Oc2ccc(Cl)cc2Cl)nc(N)n1,i,i,i,i,i,nt,nt
CN(CC(=O)N1CCN(Cc2ccccc2)CC1)S(=O)(=O)c1cccc2nsnc12,i,i,i,i,11,i,i
O=C(Cn1nc(CNc2ccc(Br)cc2)[n+]2c1CCCCC2)c1ccc([N+](=O)[O-])cc1,i,i,i,i,9.8,i,i
C=C(C)Cn1c(SCC(=O)NN=Cc2c(O)ccc3ccccc23)nnc1-c1ccc(Br)cc1,i,i,i,i,i,nt,nt
CN1C(=O)c2cc(NC(=O)c3ccc(F)cc3)ccc2OC[C@H]2O[C@H](CC(=O)NC3CCC3)CC[C@H]21,i,i,i,i,i,nt,nt
O=C1c2cccnc2C(=O)N1c1ccccc1-c1ccccc1,i,i,i,i,11.7,i,i
CN1CCN(NC(=O)c2ccc(Cl)s2)CC1,i,i,i,i,9.8,i,i
CCOC(=O)c1[nH]c(=O)[nH]c1CNc1ccccc1C#N,i,i,i,i,i,nt,nt
COC(=O)c1sccc1NC(=O)CN(C)NS(=O)(=O)c1ccc(F)cc1,i,i,i,i,12,i,i
CC(C)C[C@H]1CN(CCCC[C@H]2CNC(=O)C(=O)N2CC2CCCCC2)C(=O)C(=O)N1CCc1ccccc1,i,i,i,i,i,nt,nt
CCCCn1nnnc1C1(C)CCC(=O)N1CCCN1CCOCC1 (stereo not given),i,i,i,i,i,nt,nt
Cc1nn(CC(=O)O)c(C)c1Cl,i,i,i,i,11,i,i
COc1cccc(C(=O)N2CCOCC2)c1,i,i,i,i,11,i,i
Cn1cccc1C(=O)N1CCN(S(=O)(=O)c2ccc(C(C)(C)C)cc2)CC1,i,i,i,i,i,nt,nt
O=C(NN=Cc1ccc(O)cc1)c1cc(-c2ccc(Cl)cc2)n[nH]1,i,i,i,i,i,nt,nt
Cc1nc(Nc2c(Cl)cccc2Cl)sc1C(=O)Nc1ccccc1,i,i,i,i,9.6,i,i
COc1cc(OC)cc(C(=O)NC2CCN(Cc3nnnn3Cc3ccc(F)cc3)CC2)c1,i,i,i,i,i,nt,nt
O=C1NC[C@H](Cc2ccc(O)cc2)N(C[C@@H]2CCCN2C[C@H](Cc2ccccc2)N2C[C@H](Cc3ccccc3)N(CCc3ccccc3)C(=O)C2=O)C1=O,i,i,i,i,i,nt,nt
c1ccc(-c2nnc(SCC3CCCCO3)nc2-c2ccccc2)cc1 (stereo not given),i,i,i,i,17,i,i
COC(=O)c1ccc(NCc2cc(O)ccc2O)cc1O,i,i,i,i,i,nt,nt
COc1cc2c(cc1OC)C(c1ccccc1)N(C(=O)c1ccco1)CC2 (stereo not given),i,i,i,i,i,nt,nt
SMILES,ADAM17 inh,proKLK7 act,ADAM10 inh,PLCb3 inh,PLCg1 inh,PLCg1 ctr,PLCb3 confirm
OC(c1ccc(F)c(F)c1)c1ncc(-c2ccc(Cl)cc2)[nH]1 (stereo not given),i,i,i,i,i,nt,nt
COc1cccc2c(=O)c3ccoc3n(C)c12,i,i,i,i,i,nt,nt
COc1ccc(S(=O)(=O)N2CCCCC2c2cc(C(=O)Nc3ccc4c(c3)OCO4)no2)cc1 (stereo not given),i,i,i,i,i,nt,nt
CCC1Oc2ccccc2N(CC(=O)N2CCCC2)C1=O (stereo not given),i,i,i,i,9.7,i,i
CCOc1ccccc1NC(=O)c1cccc(NC2=NC3CS(=O)(=O)CC3S2)c1 (stereo not given),i,i,i,i,12.8,i,i
CC1Cc2ccccc2N1C(=O)Cn1cc([N+](=O)[O-])cn1 (stereo not given),i,i,i,12.6,i,i,i
Cc1ccc(-c2nnc(SCC(=O)Nc3ccc(OCc4ccccc4)cc3)n2-c2ccc(Cl)cc2)cc1,i,i,i,i,i,nt,nt
Cc1cccc(C(=O)NC(=S)N2CCN(C)CC2)c1,i,i,i,i,i,nt,nt
COC(=O)CSc1nnc2n(-c3ccc(OC)cc3)c(=O)c3c4c(sc3n12)CCCCC4,i,i,i,i,10,i,i
Cc1nccn1CCCNC(=O)c1nc(Cn2cc([N+](=O)[O-])cn2)no1,i,i,i,i,9.6,i,i
COC(=O)CCCn1cc(CN2CC(N3CCN(Cc4cccc(C)c4)CC3)CS2(=O)=O)nn1 (stereo not given),i,i,i,i,i,nt,nt
O=C1NC(=S)SC1=C1CCCC1,i,i,i,i,25.6,16.2,i
Cc1cc(/C=C2\SC(=S)NC2=O)c(C)[nH]1,i,i,i,i,i,nt,nt
C/C(=N/NC(=O)c1cc(-c2cccc([N+](=O)[O-])c2)n[nH]1)c1cccc(O)c1,i,i,i,i,14,i,i
CCOC(=O)Cn1cc(CN2CCS(=O)(=O)N(Cc3ccccc3)C(C(=O)OC)C2)nn1 (stereo not given),i,i,i,i,i,nt,nt
CCOc1ccccc1OCCCC(=O)Nc1nc2ccccc2[nH]1,i,i,i,13,i,i,i
CCOC(=O)c1sc(-c2ccccc2)cc1NC(=O)CSc1nnnn1C,i,i,i,i,13.2,i,i
NC(=O)NN=C1CCC(OCc2ccccc2)CC1CC(=O)O (stereo not given),i,i,i,i,i,nt,nt
CCOc1ccc(CC2S/C(=N/c3ccccn3)NC2=O)cc1 (stereo not given),i,i,i,i,11,i,i
CC(C)CN1C(=O)[C@@]2(CC(=O)N(C)C2c2ccccc2)c2cc(-n3cc(CCCC#N)nn3)ccc21 (stereo not given in full),i,i,i,i,i,nt,nt
C/C(=N/NC(=O)c1cccs1)c1ccc(NC(=O)COc2ccc(Cl)cc2Cl)cc1,i,i,i,11.5,i,i,i
C=CCN(CC=C)C(=O)c1c(OC)cccc1OC,i,i,i,i,i,nt,nt
CC[C@]12c3[nH]c4ccc(Cl)cc4c3CCN1C(=O)[C@@H](CC(=O)NCCN1CCOCC1)C[C@@H]2C(=O)N1CCN(C(=O)c2ccco2)CC1,i,i,i,i,13,i,i
Cc1cc(C)cc(Nc2ccc(C(=O)O)cc2N)c1,i,i,i,i,i,nt,nt
Cc1ccc(NC=C(S(=O)(=O)c2ccccc2)S(=O)(=O)c2ccccc2)c(C)c1,i,i,i,i,12.7,i,i
O=S(=O)(NC1CCc2ccccc21)c1ccccc1 (stereo not given),i,i,i,i,i,nt,nt
COc1ccc(C(=O)NC(C(=O)NCC2CCCO2)C(C)C)cc1 (stereo not given),i,i,i,i,10.2,i,i
